Screens as filed in PubChem BioAssay.
Rows were chosen to be rich in hits. Some 2.9% of all compounds tested hit in one or more screens of this group.
Rtt109 Vps75 – blocks Candida albicans Rtt109/Vps75 acetyltransferase activity; Q5AAJ8; purified Rtt109/Vps75, ThioGlo CoA-SH fluorescence, 4 h; inhibition, % at 34.9 µM; 330,000 compounds, 0.16% hits; AID 540336;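 active means inhibition of at least 50% in every replicate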
Target sequence (Q5AAJ8 whole entry, looked up): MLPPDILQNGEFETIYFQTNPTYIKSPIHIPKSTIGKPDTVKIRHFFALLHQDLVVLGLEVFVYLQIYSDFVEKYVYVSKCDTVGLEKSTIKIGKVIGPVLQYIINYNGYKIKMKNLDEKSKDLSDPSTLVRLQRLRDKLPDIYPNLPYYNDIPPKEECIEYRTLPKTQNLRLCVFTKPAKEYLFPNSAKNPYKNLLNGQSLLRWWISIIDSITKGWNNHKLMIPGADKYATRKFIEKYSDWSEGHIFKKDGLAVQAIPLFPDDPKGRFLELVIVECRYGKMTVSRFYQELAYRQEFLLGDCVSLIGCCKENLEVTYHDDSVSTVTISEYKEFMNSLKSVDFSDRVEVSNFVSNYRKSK
sPLA2-III inh – Inhibits HGIII-sPLA2 liposome hydrolysis, primary screen; inhibition, % at 12.2 µM; 370,000 compounds, 0.56% hits; QFRET BODIPY PC-A2 liposome hydrolysis, fluorescence; AID 743126; Q9NZ20;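 active means inhibition above mean plus 3 SD of compounds lying within the high and low control bounds, cut at about 19% in these data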;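 further: 0% = median of test compound wells and 100% = no enzyme DMSO wells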
Myeloid diff 2 – myeloid differentiation induction; ER-HoxA9 myeloid progenitors, lysozyme-GFP differentiation, flow cytometry; calls only at 10 µM; 360,000 compounds, 1% hits; AID 624256;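 active means normalized GFP-positive differentiation at or above the plate's own cutoff, the solvent-only control mean plus 3 SD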;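 further: cells exposed to compound for four days before flow analysis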
Cardio protect – modulators protecting cardiomyocytes from myocardial damage; H9c2 cardiomyocytes, H2O2 injury protection, ATPLite, 2 h; 360,000 compounds, 0.63% hits; AID 588492; protection from H2O2 cell death, % at 20 µM;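 active means compounds giving at least 50% protection of heart cells from peroxide-induced death in the single-dose screen, raw or plate-pattern-corrected value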;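 further: 0% = DMSO wells with peroxide and 100% = DMSO wells without peroxide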
DAGLB inh – blocks human DAGLB lipase activity; Q8NCG7; HEK293T DAGLB membrane lysate, EnzChek fluorogenic substrate; inhibition, % at 5.17 µM; 340,000 compounds, 0.059% hits; AID 504411; in the data active means inhibition above about 34%;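 further: 0% = enzyme with vehicle and 100% = wells lacking enzyme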
ABHD5 PLIN5 PPI – ABHD5-PLIN5 protein interaction inhibition; 360,000 compounds, 0.78% hits; AID 602281; inhibition, % at 4 µM; Split G. princeps luciferase complementation, luminescence, 4 h;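 active means inhibition above the mean inhibition across every tested compound plus 3 SD, cut at about 22% in these data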;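 further: 0% = DMSO only wells and the 100% control is not disclosed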
Numbers without * were called inactive.

COc1ccc(-c2noc(CN(C)C(=O)c3ccco3)n2)cc1 was read as Rtt109 Vps75 -5, sPLA2-III inh 1, Myeloid diff 2 inactive, Cardio protect -3, DAGLB inh 0 and ABHD5 PLIN5 PPI 5.
CN1CCc2nc3ccccc3c(C(=O)OCC(=O)N(CCC#N)c3ccccc3)c2C1 was read as Rtt109 Vps75 5, sPLA2-III inh -2, Myeloid diff 2 inactive, Cardio protect 58*, DAGLB inh -1 and ABHD5 PLIN5 PPI -5.
Cc1ccc(CS(=O)(=O)c2ccc(C(=O)N3CCCCC3)cc2[N+](=O)[O-])cc1 was read as Rtt109 Vps75 1, sPLA2-III inh 5, Myeloid diff 2 inactive, Cardio protect -4, DAGLB inh -2 and ABHD5 PLIN5 PPI 4.
`CCCCC(=O)NC(c1ccc(C(C)C)cc1)c1ccc2cccnc2c1O` (centres undefined) gave Rtt109 Vps75 -1, sPLA2-III inh 13, Myeloid diff 2 inconclusive, Cardio protect 51*, DAGLB inh 4 and ABHD5 PLIN5 PPI 13.
`CCN(CC)S(=O)(=O)c1ccc(OC)c(NC(=O)C(C)Oc2ccc3c(C)cc(=O)oc3c2)c1` (centres undefined) gave Rtt109 Vps75 6, sPLA2-III inh -8, Myeloid diff 2 inactive, Cardio protect 2, DAGLB inh 1 and ABHD5 PLIN5 PPI -3.
COc1cccc(-c2cnc3c(NC=O)cc(-c4cc(C)c(O)c(C)c4)cn23)c1 was read as sPLA2-III inh -17, Myeloid diff 2 inconclusive, Cardio protect 67* and ABHD5 PLIN5 PPI -3.
Screening c1ccc(C(CN2CCOCC2)c2ccccc2)cc1 returned Rtt109 Vps75 0, sPLA2-III inh -2, Myeloid diff 2 inactive, Cardio protect 0, DAGLB inh -7 and ABHD5 PLIN5 PPI -3.
CC1(C)CC(Cc2cccc(C(F)(F)F)c2)N(C(=O)OC(C)(C)C)C1 (centres undefined) was read as sPLA2-III inh 3, Myeloid diff 2 inactive, Cardio protect -5, DAGLB inh -14 and ABHD5 PLIN5 PPI 0.
`CCCCc1ccc(NC(=O)c2ccc(NS(C)(=O)=O)cc2)cc1` gave Rtt109 Vps75 -8, sPLA2-III inh -16, Myeloid diff 2 active, Cardio protect 7, DAGLB inh 1 and ABHD5 PLIN5 PPI -2.
`CCC(C)N1C(=O)S/C(=C/c2ccc3c(c2)n(C)c(=O)n3C)C1=O` (centres undefined) gave Rtt109 Vps75 8, sPLA2-III inh -2, Myeloid diff 2 inactive, Cardio protect 57*, DAGLB inh -1 and ABHD5 PLIN5 PPI 3.
Screening O=C(O)c1ccccc1C(=O)Nc1cccc([N+](=O)[O-])c1 returned Rtt109 Vps75 9, sPLA2-III inh 4, Myeloid diff 2 inactive, Cardio protect 2, DAGLB inh 1 and ABHD5 PLIN5 PPI 6.
Screening CC(C)N1CCc2c(sc(NC(=O)c3ccc(S(=O)(=O)N4CCOCC4)cc3)c2C#N)C1 returned Rtt109 Vps75 -2, Myeloid diff 2 active, Cardio protect 28, DAGLB inh -14 and ABHD5 PLIN5 PPI -1.
For COC(=O)[C@]1(C)N[C@H](CN(C)C(=O)Nc2ccccc2)[C@@H]2C(=O)N(Cc3ccccc3)C(=O)[C@@H]21 the results were Rtt109 Vps75 -7, sPLA2-III inh 2, Myeloid diff 2 inactive, Cardio protect -3, DAGLB inh -1 and ABHD5 PLIN5 PPI 7.
`COc1ccc(C(=O)Nc2ccccc2C(=O)N/N=C/c2ccccn2)cc1OC` gave Rtt109 Vps75 0, sPLA2-III inh -7, Myeloid diff 2 active, Cardio protect -16 and ABHD5 PLIN5 PPI 4.
Screening O=C(NN=Cc1ccc(O)cc1)c1ccccc1NS(=O)(=O)c1cccs1 returned Rtt109 Vps75 13, sPLA2-III inh -16, Myeloid diff 2 inactive, Cardio protect 27, DAGLB inh 3 and ABHD5 PLIN5 PPI -3.
`Cc1cccc(-c2noc(CNC(=O)c3ccoc3C)n2)c1` gave Rtt109 Vps75 -8, sPLA2-III inh 3, Myeloid diff 2 active, Cardio protect -3, DAGLB inh -1 and ABHD5 PLIN5 PPI 0.
Screening CCOC(=O)Cn1c(=O)oc2cc(S(=O)(=O)N3CCCC(C(=O)OCC)C3)ccc21 (centres undefined) returned Rtt109 Vps75 -5, sPLA2-III inh 1, Myeloid diff 2 inactive, Cardio protect -1, DAGLB inh -1 and ABHD5 PLIN5 PPI -1.
